ERG Ets-DNA blk: ERG Ets/DNA interaction inhibition. fluorescence polarization, His-ERG Ets domain / labelled DNA. 370,000 tested, 0.028% active. AID 624246. Potency, µM (series often up to 76.9 µM), for the others: at the highest dose FP activity, negative = inhibition, usual class: inhibitors; active means well fitted inhibition curve with a large enough effect in the polarisation, with a control signal flat; inconclusive means small, poorly fitted or top-dose-only effect, or effect the other way, or a change in a side signal; inactive means no such curve, though single readings can be large or run the other way; the % refers to the polarisation;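 further: polarization taken with two DNA probes labelled with fluorescein and Texas red; potency means the concentration at half of the fitted maximal effect; % of control where 0% means no effect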
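His-tagged ERG Ets domain (1 uM in the protein solution; 300mM KCl, 50mM Tris-HCl, 1mM EDTA, 1mM DTT, pH 7.5) received compound, then a probe mix of 5 nM fluorescein-DNA and 100nM Texas-615-DNA. Fluorescence polarization was read for both dyes.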
Nrf2 ARE act: activators of Nrf2 (ARE) signaling | AREc32 ARE-luciferase reporter (MCF7-derived line), luminescence, 24 h | Potency, µM (highest dose often 46.1 µM), inactives show at the top dose activation, most hits filed as activators | 410,000 tested, 0.31% active; further: potency means the concentration at half of the fitted maximal effect; % of control where 0% means no effect; nearly all actives have a fitted effect of over 65% in size
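Steps: seed AREc32_Fluc cells (1000/well, 5% FBS OPTI-MEM); incubate overnight at 37 deg C; add 23 nL compound; incubate 24 hr; add Steady-Glo; hold 30 min RT; read luminescence.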
A549 tox: counter-screen for Nrf2 inhibitors: cytotoxicity in A549 cells | A549 ARE-Fluc cells, CellTiter-Fluor viability, 18-24 h | AID 504648 | 390,000 tested, 0.16% active | Potency, µM (series often up to 46 µM), for the others: at the highest dose activity change, negative = cytotoxicity, usual class: inhibitors; further: potency means the concentration at half of the fitted maximal effect; on the % scale 0 is the no-effect control and ±100 the full control effect
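Cytotoxicity counterscreen: CellTiter-Fluor fluorescence was measured in A549 ARE_Fluc cells after 18-24 h of compound exposure in a concentration series. The subsequent BugLite luminescent read reports ARE-luciferase activity.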
Nrf2 inh: blocks Nrf2 signaling; 360,000 tested, 2.1% active; Potency, µM (series often up to 46 µM), without a hit: top-dose activity change, negative = inhibition, usual class: inhibitors; AID 504444; A549 ARE-Fluc reporter, luciferase luminescence, 18-24 h; further: potency means the concentration at half of the fitted maximal effect; on the % scale 0 is the no-effect control and ±100 the full control effect; nearly all actives have a fitted effect of over 60% in size
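A549 ARE_Fluc cells, 5000/well, 5% FBS OPTI-MEM; compounds in dose-response, 18-24 h at 37 °C/5% CO2; CellTiter-Fluor viability read (Ex 405/Em 525), then BugLite luciferase luminescence = Nrf2 activity.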
LDHA inh: inhibitors of human lactate dehydrogenase A; 480,000 tested, 0.15% active; purified LDHA, NADH/diaphorase-resazurin fluorescence; active compounds read low; activity change, % (values are at about 110 or 230 µM); P00338; in the data active means activity change below about -30%; inconclusive means mostly about -25% to -30%;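 further: plate controls were DMSO wells for no effect and wells without enzyme for full effect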
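LDH5 2 nM; NADH 0.06 mM, pyruvate 0.2 mM; 200 mM Tris pH 7.4, EDTA, Tween-20; 5 min RT. Detection: diaphorase 0.133 mg/mL + resazurin 37 µM, fluorescence ex540/em590 at 0 and 20 min; normalized to enzyme-free and DMSO wells.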
12-LOX inh: ALOX12 (human) lipoxygenase inhibition | Potency, µM (highest dose often 108 µM), for the others: at the top dose activity change, negative = inhibition, most hits filed as inhibitors | 580,000 tested, 1.1% active | purified 12hLO, xylenol orange hydroperoxide absorbance | AID 1671190; further: potency means the concentration at half of the fitted maximal effect; on the % scale 0 is the no-effect control and ±100 the full control effect
Target sequence (P18054 whole entry, looked up): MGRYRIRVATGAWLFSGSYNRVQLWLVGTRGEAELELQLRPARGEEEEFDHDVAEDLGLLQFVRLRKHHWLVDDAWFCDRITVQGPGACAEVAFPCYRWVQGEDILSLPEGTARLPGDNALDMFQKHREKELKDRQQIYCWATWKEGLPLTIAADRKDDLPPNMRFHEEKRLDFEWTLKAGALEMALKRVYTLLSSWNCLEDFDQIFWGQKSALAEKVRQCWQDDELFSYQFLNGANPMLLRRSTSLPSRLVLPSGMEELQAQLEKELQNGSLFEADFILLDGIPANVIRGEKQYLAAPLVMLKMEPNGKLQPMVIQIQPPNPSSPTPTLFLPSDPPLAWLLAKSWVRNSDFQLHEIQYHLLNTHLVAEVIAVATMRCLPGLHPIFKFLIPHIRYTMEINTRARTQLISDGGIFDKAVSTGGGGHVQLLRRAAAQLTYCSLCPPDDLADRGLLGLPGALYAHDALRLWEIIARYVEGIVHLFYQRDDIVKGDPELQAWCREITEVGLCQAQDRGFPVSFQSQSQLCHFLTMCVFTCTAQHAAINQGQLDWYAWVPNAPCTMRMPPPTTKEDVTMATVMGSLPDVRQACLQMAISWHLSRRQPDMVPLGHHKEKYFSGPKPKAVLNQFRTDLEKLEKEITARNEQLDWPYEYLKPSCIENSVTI
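Purified human 12hLO at 150 nM in 25 mM Hepes, 0.01% Triton X-100, pH 7.0, preincubated 15 min at room temperature with compound. Reaction started with 40 uM arachidonic acid, 30 min at room temperature. Hydroperoxide measured by Fe-xylenol orange, 573/405 nm absorbance ratio.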
Numbers without * were called inactive; ? = inconclusive; nt = not tested or not shown; ! = not active in a repeat; [ ] = dose if it differs, or a comment. Sampled rows, rich in hits. Any-hit rate of the full collection: about 2.7%. Unless noted, the call rests on the fitted dose curve; in most records, active means well fitted curve in the direction sought with a large enough effect; inconclusive means small, poorly fitted or top-dose-only effect, or another doubt; inactive means no such curve, though single readings can be large; an effect the other way counts as inactive or inconclusive.

SMILES | ERG Ets-DNA blk | Nrf2 ARE act | A549 tox | Nrf2 inh | LDHA inh | 12-LOX inh
Cc1cc(O)c2c(CN3CCN(Cc4ccccc4)CC3)cc(=O)oc2c1 | 6.2% | 3.1% | -13.4% | -19.9% | -31.3*! | ?
CC1CN(c2nc3c(c(=O)n(Cc4ccc(Cl)c(Cl)c4)c(=O)n3C)n2C)CC(C)O1 (configuration not stated) | -0.4% | 0.1% | ? | 23.1µM* | -6.1 | 0.0%
COC(=O)c1ccccc1OCc1ccccc1 | nt | nt | nt | nt | 8.2 | 14.4%
CCCCNc1nc2c(c(=O)n(Cc3ccc(Br)cc3)c(=O)n2C)n1C | nt | nt | nt | nt | -0.1 | ?
CCOc1ccc2nc(C)cc(Nc3ccc(C(=O)OC)cc3)c2c1 | nt | nt | nt | nt | -3.2 | ?
Cc1ccc(S(=O)(=O)N2CCN(c3nc4ccccc4nc3-n3nc(C)cc3C)CC2)cc1 | -1.1% | 2.0% | -16.9% | nt | 2.7 | ?
Cn1c(=O)c2c(nc(N/N=C/c3ccc(OC(=O)c4ccco4)cc3)n2Cc2ccccc2)n(C)c1=O | 2.9% | 3.6% | -19.7% | 16.4µM* | -1.6 | 14.6%
Cc1ccc(NC(=O)CN(C)C(=O)c2ccc(S(=O)(=O)Nc3ccc(Cl)cc3)cc2)cc1 | nt | nt | nt | nt | -21.3 | 7.94µM*
O=C1C(Cl)=C(Nc2ccccc2O)C(=O)N1c1ccccc1 | 5.6% | ? | -10.0% | 17.7% | 23.5 | -9.1%
O=C(O)CCSc1nc2ccccc2s1 | 10.8% | -1.7% | 0.5% | 13µM* | -6.2 | 4.6%
COc1ccc(Nc2nc3ccccc3nc2NS(=O)(=O)c2ccc(Cl)s2)cc1 | nt | nt | nt | nt | 12.6 | ?
CC(=O)Nc1ccc(NC(=O)CN2C(=O)NC(c3ccc(C)cc3)C3=C2COC3=O)cc1 (configuration not stated) | nt | nt | nt | nt | nt | 20.0%
O=S(=O)(Nc1cccc2cccnc12)c1ccc2ccccc2c1 | nt | nt | -9.7% | 5.17µM* | 1.5 | nt
O=c1c2c(nc3cc(-c4ccccc4Cl)[nH]n13)CCS2 | 2.1% | 0.2% | 0.9% | ? | -9.3 | 39.8µM*
CCC(C(=O)NC(C)(C)CC)c1ccccc1 (configuration not stated) | nt | nt | nt | nt | 8.6 | ?
O=C(NC(c1ccc(Cl)cc1)c1cc(Cl)c2cccnc2c1O)c1cccnc1 (configuration not stated) | 4.8% | 2.9% | ? | 10.3µM* | -1.8 | -6.6%
COc1ccc(-c2ccc(=O)n(Cc3cccc([N+](=O)[O-])c3)n2)cc1 | 1.3% | 6.1% | 0.2% | -4.3% | -6.5 | -14.8%
CCCN1C(=O)S/C(=C\c2ccc(N3CCOCC3)o2)C1=O | 15.4% | ? | ? | 7.4% | 33.0 | 39.8µM*
O=C1Cc2cc(C(=O)CSc3nnc(-c4ccccc4Cl)o3)c(Cl)cc2N1 | nt | nt | nt | nt | -5.8 | ?
S=C(N/N=C/c1ccc2ncccc2c1)Nc1ccccc1 | 4.6% | 0.4% | 3.3% | 13µM* | -5.5 | -25.1%
COc1cc(CNc2ccc(N3CCOCC3)c(C(=O)O)c2)cc(Br)c1OCC(N)=O | nt | nt | nt | nt | -11.6 | ?
CC(=O)NC1(C)CCN(Cc2ccccc2-c2cccc(C(C)=O)c2)C1 (configuration not stated) | nt | nt | nt | nt | nt | 35.5µM*
COc1cccc(-c2nccc(NCc3cccs3)n2)c1 | nt | nt | nt | nt | nt | -41.6%
S=c1nc(-c2ccccc2Cl)[nH][nH]1 | 2.3% | -0.1% | 0.5% | 3.0% | 1.8 | 15.8µM*
CCCCN1C(=O)C(O)(CC(=O)c2ccc(C)cc2C)c2cc(Br)ccc21 (configuration not stated) | -6.7% | -1.4% | ? | 25.9µM* | -0.6 | 5.3%
SMILES | ERG Ets-DNA blk | Nrf2 ARE act | A549 tox | Nrf2 inh | LDHA inh | 12-LOX inh
Cc1cc(C)c(/C=N/NC(=O)C(c2ccccc2)c2ccccc2)c(C)c1 | nt | nt | nt | nt | 1.5 | ?
COc1ccccc1C(c1nnnn1Cc1ccco1)N1CCN(c2cccc(C)c2C)CC1 (configuration not stated) | -5.4% | -0.8% | -14.8% | 11.6µM* | -6.1 | ?
CCOc1ccc(CNC(=O)CN2C(=O)C(c3ccccc3)Oc3cccnc32)cc1 (configuration not stated) | -1.1% | 2.9% | -2.3% | 5.0% | -1.1 | -2.3%
CCOCCCNC(=O)CS(=O)Cc1nc(-c2cccc(C)c2)oc1C (configuration not stated) | nt | nt | nt | nt | 6.2 | 26.9%
O=C(c1ccco1)c1cn(CCOc2ccc(F)cc2)c2ccccc12 | 6.8% | 3.8% | -26.9% | 23.1µM* | 0.7 | -8.4%
Cc1nc(NCc2ccco2)nc2c1C(=O)CC(C)C2 (configuration not stated) | 2.8% | 2µM* | 17.7% | nt | -5.4 | ?
CCN1CCN(CCOc2ccc3c(=O)c(-c4ccc(Br)cc4)coc3c2)CC1 | nt | nt | nt | nt | -8.0 | ?
Oc1c(Br)cc(Br)cc1C=Nc1ccc(F)c(Cl)c1 | nt | nt | nt | nt | 42.2 | 4.47µM*
CC1CCC2(CCc3cc4c5c(c(=O)oc4cc3O2)CCC5)CC1 (configuration not stated) | nt | nt | nt | nt | 5.9 | ?
O=C(NCc1ccccc1)N1CCc2sccc2C1 | nt | nt | nt | nt | 11.3 | 88.8%
O=C(O)c1c2c(nc3ccccc13)/C(=C/c1cccc([N+](=O)[O-])c1)CCC2 | 0.9% | 2.4% | -10.1% | 1.1% | 3.6 | 39.8µM*
COc1ccc(/C=N/NC(=S)Nc2cccc(C(=O)O)c2)cc1 | 3.5% | -1.5% | -0.9% | ? | -13.9 | ?
Cc1cccc(C)c1NC(=O)c1cc2ccccc2oc1=O | nt | nt | nt | nt | -11.1 | 7.5%
C/C(=N\NC(=S)NCCc1ccccc1)c1cccc(Br)c1 | -5.9% | 2.9% | -7.4% | ? | -2.7 | 44.7µM*
Cc1ccc(S(=O)(=O)N2CCN(CC(O)CN3CCOCC3)CC2)cc1 (configuration not stated) | 12.8% | -1.0% | 6.2% | 7.2% | -5.1 | ?
Cn1c(SCC(=O)c2ccc3c(c2)OCCCO3)nnc1-c1ccc(F)cc1 | nt | nt | nt | nt | 14.2 | 7.7%
O=c1[nH]c(=O)n(-c2ccccc2)c2c1C(C(F)(F)F)(C(F)(F)F)N=C(CCC1CCCCC1)N2 | -1.1% | -0.1% | ? | 18.4µM* | -2.0 | 2.3%
O=C1c2ccccc2C(=O)N1CCCCN(C(=O)c1cc([N+](=O)[O-])cc([N+](=O)[O-])c1)c1ccc(Cl)cc1 | 0.7% | -0.1% | -11.8% | 23.1µM* | -4.5 | -6.7%
CCOC(=O)C1CCN(C(=O)c2ccc(OCC(=O)Nc3cccc(C(F)(F)F)c3)c(OC)c2)CC1 | 0.3% | 1.9% | -10.2% | 14.6µM* | -13.0 | 7.6%
Brc1ccc(-c2nc(N3CCN(c4ccccc4)CC3)c3ccccc3n2)cc1 | -0.3% | 0.1% | 28.4% | nt | 0.2 | -50.6%
Cc1ccc(NC(=O)CSc2nc(-c3ccco3)ccc2C#N)cc1Cl | nt | nt | nt | nt | 8.2 | ?
Cc1ccc(N/N=C(\C#N)C(N)=S)c(C)c1 | -1.5% | 0.9% | -14.3% | 3.2% | -6.4 | 8.91µM*
